Drawing on PubChem BioAssay AID1347433 (National Center for Advancing Translational Sciences (NCATS), 2020), this text covers Potency for seven compounds.

Records with an inconclusive call do not appear. A call without a number means that no potency is given here. Calls of active or inactive are those of the source. The call rests on the fitted dose curve; in most records, active means well fitted curve in the direction sought with a large enough effect; inconclusive means small, poorly fitted or top-dose-only effect, or another doubt; inactive means no such curve, though single readings can be large or run the other way.

Single-stranded DNA cytosine deaminase (Homo sapiens), sequence (Q9GZX7 whole entry, looked up): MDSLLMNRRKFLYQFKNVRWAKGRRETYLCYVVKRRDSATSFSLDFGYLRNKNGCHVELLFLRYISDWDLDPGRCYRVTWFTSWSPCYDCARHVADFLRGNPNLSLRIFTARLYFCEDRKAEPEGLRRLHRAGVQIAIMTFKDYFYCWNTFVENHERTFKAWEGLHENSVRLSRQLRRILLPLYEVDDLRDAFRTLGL

The test addresses Single-stranded DNA cytosine deaminase (Homo sapiens) (UniProt Q9GZX7). Put plainly: Confirmatory (Round 2) qHTS assay for inhibitors of Activation Induced Cytidine Deaminase (AID): AID signals. To be noted: AID deamination FRET-based fluorescence assay with UDG, 4 h; series mostly up to 78.4 µM. An excerpt: Assay Provider (PI) Patricia Gearhart Ph.D. National Institute on Aging National Institute of Health (NIH), Bethesda, MD Assay Provider (PI) Rahul Kohli Ph.D. Perelman School of Medicine University of Pennsylvania, Philadelphia, PA Activation-Induced Deaminase (AID) is a cytosine deaminase which converts cytosine into uracil within stretches of ssDNA. The presence of uracil in DNA initiates a cascade of mutagenic DNA repair to introduce point mutations and DNA double strand breaks. Specific targeting of AID to the immunoglobulin heavy chain loci (Igh) promotes mutagenesis in the antibody variable region for somatic hypermutation (SHM) or switch regions leading to class switch recombination (CSR). However, AID also plays a role in accumulating unnecessary mutations across the genome. Mis-targeting of AID results in the initiation of tumor development and leads to greater drug resistance among cancer cells when continually expressed. To identify an AID inhibitor, a small molecule library will be screened in collaboration with NCATS core facility at NIH. To confirm biological function, inhibitors will be examined in an in vitro murine B-cell activation assay and subsequent secondary validation screens. Top molecules will be further screened to identify inhibitory efficacy against a wild type primary splenocytes assay. Using these approaches, we hope to identify a small molecule with great efficacy and low toxicity for use as a molecular probe to further characterize AID's intricacies, or even as a therapeutic. A FRET based analysis of cytosine deamination, was developed to identify potential inhibitors of AID catalytic activity. This screen has two signal output, Read 1 evaluates the AID inhibition response. The second readout (Read 2) evaluates UDG response and is uses as a counterscreen to exclude false positive inhibitors. Inhibition in AID and inactivity in the UDG signal is the desired outcome for this assay.
PROTOCOL TABLE SEQUENCE No. (e.g., 1, 2, 3, etc.); PARAMETER (e.g., Cells, Incubation, Reagent, etc.); VALUE; DESCRIPTION 1a; Reagent; 3 uL; [4/3x] 1 uM AID/2.67 U/mL UDG 1b; Reagent; 3 uL; 2 U/mL UDG 1c; Reagent; 3 uL; 1 uM AID 2a; Compound; 46 nL; Follow-up plates (0.64 uM - 10 mM) 2b; Control; 46 nL; ATA ([…] - 10 mM) 3; Time; 10 min; incubation at room temperature 4; Reagents; 1 uL; [4x] 250 nM DJC20 / 250 nM DJC23 [Substrate] 5; Time; 4 hr; incubation at room temperature 6; Reagent; 4 uL; [2x] 250 mM NaOH 7; Time; 15 sec; centrifuge at 1000 rpm 8; Time; 30 min; incubation at room temperature 9a; Detection; fluorescence (Read 1: AID); EnVision (PerkinElmer) plate reader, 540 excitation and 590 emission filters 9b; Detection; fluorescence (Read 2: UDG); EnVision (PerkinElmer) plate reader, 560 excitation and 665 emission filters NOTES (numbers refer to sequence above) 1a; Reagents were dispensed in a medium-binding black solid-bottom Greiner plates (789176F) using a BioRptr liquid dispenser. Dispense 3 uL of [4/3x] 1 uM AID (provided by Kohli lab) and [4/3x] 2 U/mL UDG (NEB M0280L) into columns 1, 2, 5 to 48. 1b; Dispense 3 uL of [4/3x] 2 U/mL UDG into column 3. 1c; Dispense 3 uL of [4/3x] 1 uM AID into column 4. 2a; Compound (7-points [uM]: 0.64; 3.2; 16; 80; 400; 2,000; 10,000; […]) double pin-transferred (Dip Factor = 2) using the Kalypsys (Wako USA) pintool equipped with a 1536 pinhead for a final concentration range of 7.32 nM - 114 uM. 2b; 10 mM Aurintricarboxylic Acid (Sigma A1895) (ATA, 8-point, n = 2, 1:2.5 dilution in column 2) double pin-transferred (Dip Factor = 2) using the Kalypsys (Wako USA) pintool equipped with a 1536 pinhead for a [final] range of 186 nM - 114 uM. 3; Room temperature incubation. 4; Dispense 1 uL of substrate mixture from the Kohli lab [4x] […] DJC20 and [4x] 250 nM DJC23 into columns 1 to 48 . 5; Room temperature incubation. 6; Dispense 4 uL of substrate mixture [2x] 250 mM NaOH into columns 1 to 48. 7; Centrifugation step to remove bubbles. […]
In general terms: qHTS replaces the single test concentration by a dilution series.
`O=c1cc2nc(-c3ccccc3)nc(SCCN3CCC(F)(F)CC3)n2[nH]1`: the Potency entry is “inactive”. For the compound `Cc1noc(C)c1CCSc1nc(-c2ccccc2)nc2cc(=O)[nH]n12`, the Potency entry is “inactive”. In the case of `O=c1cc2nc(-c3ccccc3)nc(SCCCn3ccnc3)n2[nH]1` it was “inactive”; in that of `Cn1ccnc1CCSc1nc(-c2ccccc2)nc2cc(=O)[nH]n12`, “inactive”. In the case of `CN1CCN(CCCSc2nc(-c3ccccc3)nc3cc(=O)[nH]n23)CC1` it was “inactive”; in that of `O=C(O)C1=CC(=C(c2ccc(O)c(C(=O)O)c2)c2ccc(O)c(C(=O)O)c2)C=CC1=O`, 2240 nM (active). As for `O=c1cc2nc(-c3ccccc3)nc(SCCCc3ccncc3)n2[nH]1`, the entry is “inactive”.
